Each structure is given as a SMILES string. The source made the active and inactive calls. Unless noted, how the calls were made is not given here.

The values that follow come from PubChem BioAssay.

Assay [1] deals with Wnt5a (protein binding on small-molecule microarray). The experiment in a line: Wnt5a binders on small-molecule microarray, primary screen, biophysical, 635/667 nm fluorescence (AID 1142).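 Further: fluorescence read at 667 nm with signal to noise per printed feature.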 The settings on record: 635 nm fluorescence, higher = more signal.
Assay [2] is described as follows: cell viability in Huh7 cells, primary screen, cytotoxicity control for HCV replication inhibitor project, CellTiter-Glo luminescence, basal, 48 h (AID 1143).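 Further: Huh7 hepatoma cells carrying a hepatitis C replication reporter with no stimulus; test concentration not given here.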 The conditions noted are these: Huh7 HCV replicon, higher = more signal, called active from +8 up or from −8 down.
Assay [3] can be described thus: P. aeruginosa biofilm formation inhibitors, primary screen, PAO1 strain, BacTiter-Glo luminescence, LB-PBS (AID 1144). The settings on record: 12 h, higher = more signal.
Assay [4] can be described thus: CREB reporter modulators without forskolin, primary screen, cell-based, PC12, CRE-LacZ reporter, unstimulated (AID 1145). The settings on record: no forskolin, luminescence, 4.5 h, higher = more signal, called active from +8 up or from −8 down.
Assay [5] can be described thus: CREB reporter modulators under forskolin, primary screen, cell-based, PC12, CRE-LacZ reporter, forskolin-stimulated (AID 1146).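 Further: PC12 cells with 6xCRE LacZ reporter stimulated by forskolin 10 µM; beta-galactosidase reporter signal reflecting CREB driven transcription.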 The settings on record: luminescence, 4.5 h, higher = more signal, called active from +8 up or from −8 down.
The target of assay [6] is Streptavidin (Streptomyces avidinii) (UniProt P22629). Put plainly: streptavidin binders on small-molecule microarray, primary screen, artefact control for SMM compound annotation, biophysical, 635/667 nm fluorescence (AID 1147).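 Further: signal reflects streptavidin binding to arrayed compounds as a control protein.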 The settings on record: streptavidin binding, higher = more signal.
Chain of Streptavidin (Streptomyces avidinii) (P22629 whole entry, looked up): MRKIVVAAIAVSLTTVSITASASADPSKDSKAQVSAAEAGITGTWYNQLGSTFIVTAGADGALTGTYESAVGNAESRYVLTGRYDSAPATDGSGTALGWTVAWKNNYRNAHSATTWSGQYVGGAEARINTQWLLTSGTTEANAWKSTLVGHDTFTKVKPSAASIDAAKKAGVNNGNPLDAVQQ
Assay [7] can be described thus: small-molecule binders of probe aInhba, primary screen, biochemical, small-molecule microarray, 635/667 nm fluorescence (AID 1148).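 Further: score merges 667nm spot fluorescence with signal-to-noise for antibody binding to printed compounds.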 The settings on record: higher = more signal.
Assay [8] concerns the target Torsin-1A (Homo sapiens) (UniProt O14656). Put plainly: torsin A binders from cell lysate, primary screen, small-molecule microarray, wild-type, 635/667 nm (AID 1149). The settings on record: COS7 hTOR1A-WT lysate, 635 nm fluorescence, higher = more signal.
The target is the same in assay [9]. The experiment in a line: small-molecule binders of mutant TOR1A in lysate, primary screen, cell lysate, small-molecule microarray, COS7 lysate, 635/667 nm fluorescence (AID 1150).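 Further: score pools 667 nm emission and signal to noise measuring lysate protein binding.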 The conditions noted are these: COS7 hTOR1A mutant lysate, 635 nm fluorescence, higher = more signal.
Assay [10] concerns Sonic hedgehog protein (Shh). Put plainly: small-molecule binders of Shh protein, primary screen, biochemical, small-molecule microarray, 635/667 nm fluorescence (AID 1151).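 Further: Shh protein binding to compounds spotted on small-molecule microarray slides; score combines spot fluorescence intensity with signal-to-noise across triplicate slides.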 The conditions noted are these: small-molecule microarray binding, 635 nm fluorescence; higher = more signal.
Assay [11] is described as follows: E. coli DRC41 culture turbidity changes, primary screen, E. coli filamentation inducer project, strain DRC41, OD650, 48 h (AID 1152).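 Further: E. coli MC1000 strain DRC41 lacking acrAB efflux pump and sulA.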 The settings on record: E. coli DRC41 (acrAB sulA), higher = more signal, called active from +8 up or from −8 down.
Assay [12] can be described thus: small-molecule binders of probe aLefty1, primary screen, biochemical, small-molecule microarray, 635/667 nm fluorescence (AID 1153).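 Further: score merges spot fluorescence with signal-to-noise ratio from the scanned slide images.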 The conditions noted are these: higher = more signal.
A short description of assay [13]: PSAC antagonists in infected red cells, primary screen, cell-based, P. falciparum Indochina, OD700, 1 h (AID 1154). The conditions noted are these: P. falciparum Indochina infected RBC osmotic lysis, higher = more signal, called active from +8 up or from −8 down.
Assay [14] in a line: PSAC antagonists in infected red cells, primary screen, cell-based, P. falciparum Indochina, OD700, 2 h (AID 1155).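 Further: lysis reports solute entry through the parasite surface anion channel PSAC; channel blockers reduce lysis of infected cells.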 The conditions noted are these: P. falciparum Indochina infected erythrocytes, osmotic lysis OD700; higher = more signal, called active from +8 up or from −8 down.
The nature of assay [15]: osmotic lysis modulators in infected erythrocytes, primary screen, PSAC antagonist project, cell-based, P. falciparum Indochina, OD700, 3 h (AID 1156). The conditions noted are these: higher = more signal, called active from +8 up or from −8 down.
Assay [16] in a line: PSAC antagonists in infected red cells, primary screen, cell-based, P. falciparum Indochina, OD700, 18 h (AID 1157). The settings on record: P. falciparum Indochina infected erythrocytes, osmotic lysis OD700, 18 h; higher = more signal, called active from +8 up or from −8 down.
Assay [17] is described as follows: modulators of S6 phosphorylation in cells, primary screen, cell-based, A549, cytoblot, luminescence, serum-stimulated (AID 1158).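 Further: serum-stimulated A549 lung adenocarcinoma cells; signal is phosphorylated S6 detected by cytoblot immunostaining with HRP secondary.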 The conditions noted are these: A549 phospho-S6 cytoblot, 5 h, higher = more signal.
Assay [18] concerns the target NADPH oxidase 2 (Homo sapiens) (UniProt P04839). Put plainly: NOX2-dependent H2O2 signal modulators, primary screen, NOX inhibitor project, cell-based, HEK293-NOX2, PMA-stimulated, Amplex Red fluorescence (AID 1159). Further: test concentration not given here. The conditions noted are these: 45 min, higher = more signal, called active from +8 up or from −8 down.
The target of assay [19] is NADPH oxidase 4 (Homo sapiens) (UniProt Q9NPH5). Put plainly: NOX4-dependent H2O2 signal modulators, primary screen, NOX inhibitor project, cell-based, HEK293-NOX4, tetracycline-induced, Amplex Red fluorescence (AID 1160). The settings on record: 45 min, higher = more signal, called active from +8 up or from −8 down.
Chain of NADPH oxidase 4 (Homo sapiens) (Q9NPH5 whole entry, looked up): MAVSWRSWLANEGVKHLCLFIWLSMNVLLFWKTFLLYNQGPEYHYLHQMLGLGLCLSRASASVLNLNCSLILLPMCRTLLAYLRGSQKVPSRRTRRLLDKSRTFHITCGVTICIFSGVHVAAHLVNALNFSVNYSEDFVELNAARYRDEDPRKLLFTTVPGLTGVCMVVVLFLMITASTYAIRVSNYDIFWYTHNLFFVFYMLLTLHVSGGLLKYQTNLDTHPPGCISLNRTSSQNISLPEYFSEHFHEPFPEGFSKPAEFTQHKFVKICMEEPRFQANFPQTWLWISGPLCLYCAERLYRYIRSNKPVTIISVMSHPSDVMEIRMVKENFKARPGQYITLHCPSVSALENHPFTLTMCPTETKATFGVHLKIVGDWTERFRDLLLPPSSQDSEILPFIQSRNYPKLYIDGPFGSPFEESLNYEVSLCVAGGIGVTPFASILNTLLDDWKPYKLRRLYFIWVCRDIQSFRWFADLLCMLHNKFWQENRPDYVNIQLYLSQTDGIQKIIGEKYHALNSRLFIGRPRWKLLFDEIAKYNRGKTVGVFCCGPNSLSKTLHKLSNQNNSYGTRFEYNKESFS
The target of assay [20] is NADPH oxidase 5 (Homo sapiens) (UniProt Q96PH1). Put plainly: NOX5-dependent H2O2 signal modulators, primary screen, NOX inhibitor project, cell-based, HEK293-NOX5, Amplex Red fluorescence (AID 1161). The settings on record: HEK293-NOX5, ionomycin, 45 min, higher = more signal.
Chain of NADPH oxidase 5 (Homo sapiens) (Q96PH1 whole entry, looked up): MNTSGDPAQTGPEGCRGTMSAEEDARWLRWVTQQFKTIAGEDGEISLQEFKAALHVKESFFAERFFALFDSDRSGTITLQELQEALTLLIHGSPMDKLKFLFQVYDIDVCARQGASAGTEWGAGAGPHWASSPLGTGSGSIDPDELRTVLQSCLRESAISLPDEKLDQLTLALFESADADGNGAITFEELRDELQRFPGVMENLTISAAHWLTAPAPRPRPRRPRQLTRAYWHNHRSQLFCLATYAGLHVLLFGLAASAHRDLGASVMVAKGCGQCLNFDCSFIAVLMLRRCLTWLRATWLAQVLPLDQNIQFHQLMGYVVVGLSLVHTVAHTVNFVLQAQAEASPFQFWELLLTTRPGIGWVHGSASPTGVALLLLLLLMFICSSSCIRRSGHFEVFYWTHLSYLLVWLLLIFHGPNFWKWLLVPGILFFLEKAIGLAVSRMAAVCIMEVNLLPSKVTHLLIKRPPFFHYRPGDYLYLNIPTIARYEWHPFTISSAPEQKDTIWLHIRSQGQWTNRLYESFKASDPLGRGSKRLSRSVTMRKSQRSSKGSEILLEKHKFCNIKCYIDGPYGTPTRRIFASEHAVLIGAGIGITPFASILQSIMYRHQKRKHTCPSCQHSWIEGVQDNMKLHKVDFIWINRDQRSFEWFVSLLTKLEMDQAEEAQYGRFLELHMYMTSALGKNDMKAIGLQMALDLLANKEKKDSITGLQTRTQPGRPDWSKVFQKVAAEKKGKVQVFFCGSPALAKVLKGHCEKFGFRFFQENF

Chain of NADPH oxidase 2 (Homo sapiens) (P04839 whole entry, looked up): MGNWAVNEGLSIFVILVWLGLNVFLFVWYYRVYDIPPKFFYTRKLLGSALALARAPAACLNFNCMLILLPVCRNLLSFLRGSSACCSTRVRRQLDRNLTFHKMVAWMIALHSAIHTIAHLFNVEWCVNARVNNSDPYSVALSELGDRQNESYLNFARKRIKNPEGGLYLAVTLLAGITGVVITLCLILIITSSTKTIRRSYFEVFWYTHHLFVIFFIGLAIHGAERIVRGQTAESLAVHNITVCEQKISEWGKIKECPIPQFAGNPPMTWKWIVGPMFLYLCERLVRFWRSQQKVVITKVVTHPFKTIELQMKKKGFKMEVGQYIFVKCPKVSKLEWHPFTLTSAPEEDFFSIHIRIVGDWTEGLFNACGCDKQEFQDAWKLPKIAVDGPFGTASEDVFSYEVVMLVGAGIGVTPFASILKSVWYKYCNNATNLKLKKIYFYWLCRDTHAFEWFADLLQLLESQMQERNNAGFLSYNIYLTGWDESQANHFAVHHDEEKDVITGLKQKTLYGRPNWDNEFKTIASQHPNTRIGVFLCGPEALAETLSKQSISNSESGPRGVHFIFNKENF
Chain of Torsin-1A (Homo sapiens) (O14656 whole entry, looked up): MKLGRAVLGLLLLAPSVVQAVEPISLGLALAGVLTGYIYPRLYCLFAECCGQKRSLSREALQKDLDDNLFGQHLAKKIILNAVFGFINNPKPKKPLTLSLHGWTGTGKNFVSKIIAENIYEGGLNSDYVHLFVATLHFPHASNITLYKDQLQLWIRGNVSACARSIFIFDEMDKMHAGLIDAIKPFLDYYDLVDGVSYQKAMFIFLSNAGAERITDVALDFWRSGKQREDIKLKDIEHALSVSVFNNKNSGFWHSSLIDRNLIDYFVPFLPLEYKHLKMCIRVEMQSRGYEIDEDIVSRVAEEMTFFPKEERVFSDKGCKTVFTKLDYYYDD

Consider `Cn1c(=O)n2n(c1=O)[C@H]1[C@H](O)[C@@H]3O[C@@H]3C(=NOC[C@@H](O)COCc3ccco3)[C@H]1CC2`, for which the composite z-score in assay [1] is 0.0562; in assay [6], 0.548; in assay [7], 0.0345; in assay [8], 0.547; in assay [9], 0.266; in assay [10], 0.582. In addition, in [12], the composite z-score turned out to be 0.946. For the same compound, the z-score is -0.0843 (inactive) in assay [2]; 0.0712 (inactive) in [3]; 0.248 (inactive) in assay [4]; 0.496 (inactive) in [5]; 0.301 (inactive) in assay [11]; 0.697 (inactive) in assay [13]. In addition, the z-score in [14] is -0.507 (inactive); in assay [15] it was 0.671 (inactive); in [16], 0.08 (inactive); in [17] it was 0.0625; in assay [18] it was -1.04 (inactive); in assay [19], 0.733 (inactive). The compound further displayed a z-score in [20] of 0.59.
Regarding `CCN1C(=O)[C@H]2[C@H]3[C@H](O)[C@H](O)CC(=NOC(C)CN4CCCCc5nc(C)c(C)cc54)[C@@H]3CC[C@H]2C1=O` (stereo not given in full), the composite z-score in [1] was 0.185; in [6], -0.0098; in [7] it was -0.024; in assay [8], 0.763; in assay [9] it was 0.769; in assay [10] it was 0.809. In assay [12], the composite z-score was -0.106. Moreover, the z-score was 0.06 (inactive) in assay [2]; 1.07 (inactive) in assay [3]; 0.778 (inactive) in [4]; 0.618 (inactive) in assay [5]; 0.803 (inactive) in assay [11]; 0.29 (inactive) in assay [13]. In addition, the z-score in [14] is 0.15 (inactive); in assay [15], 0.363 (inactive); in [16] it was 0.317 (inactive); in assay [17], -0.518; in assay [18], -0.588 (inactive); in assay [19] it was -0.245 (inactive). Further, in assay [20], the z-score is -0.239.
For `N#Cc1ccc(NN2C(C(O)c3cccc4ccccc34)C=CC3C(=O)N(c4ccccc4)C(=O)C32)cc1` (stereo not given), the composite z-score in assay [1] was 0.305; in [6] it was 1.75; in assay [7], 0.49; in assay [8], 0.612; in assay [9] it was 0.358; in [10], -0.335. In [12], this compound displayed a composite z-score of 0.696. The z-score in assay [2] was 0.128 (inactive); in assay [3], -0.811 (inactive); in assay [4], -0.708 (inactive); in [5] it was -0.302 (inactive); in assay [11], -0.499 (inactive); in [13], 12.6 (active). For the same compound, the z-score was 2.68 (inactive) in assay [14]; 1.33 (inactive) in assay [15]; 1.44 (inactive) in assay [16]; -0.067 in assay [17]; -1.58 (inactive) in assay [18]; -3.65 (inactive) in [19]. In addition, in assay [20], the z-score is -3.57.
Regarding `COc1cccc([C@H]2Oc3ccc(OC)cc3C(=NOC(C)CN3CCCc4nc(C)c(C)cc43)[C@@H]2O)c1` (stereo not given in full), the composite z-score in [1] was 0.35; in assay [6] it was -0.504; in assay [7], 0.0442; in assay [8], 0.433; in [9], 0.27; in assay [10], 0.478. For the same compound, the composite z-score in assay [12] was 0.0809. In addition, the z-score was -0.252 (inactive) in assay [2]; 1.28 (inactive) in assay [3]; 2.71 (inactive) in [4]; -0.0145 (inactive) in assay [5]; -0.304 (inactive) in assay [11]; 2.47 (inactive) in assay [13]. Further, the z-score is 0.542 (inactive) in assay [14]; 0.714 (inactive) in [15]; 0.465 (inactive) in assay [16]; -0.912 in [17]; -1.12 (inactive) in assay [18]; -0.807 (inactive) in assay [19]. For the same compound, the z-score in assay [20] worked out at 1.57.
For `CC(CCC(=O)OC[C@H]1O[C@H](C#Cc2ccccc2)C=C[C@@H]1Oc1ccc(C)cc1)=NOC[C@@H](O)COCc1ccco1`, the composite z-score in [1] was -1.52; in [6], -1.78; in [7] it was -0.446; in assay [8] it was -6.37; in assay [9], -5.2; in [10] it was -2.43. Further, the composite z-score in assay [12] was -0.839. Moreover, the z-score is -0.204 (inactive) in assay [2]; -0.128 (inactive) in [3]; 3.74 (inactive) in assay [4]; 1.9 (inactive) in assay [5]; 0.654 (inactive) in assay [11]; 17.7 (active) in assay [13]. The z-score is 1.77 (inactive) in assay [14]; 0.811 (inactive) in assay [15]; 1.18 (inactive) in assay [16]; 0.63 in [17]; -0.0388 (inactive) in [18]; 0.811 (inactive) in assay [19]. In addition, the z-score in [20] was -0.37.
